In PubChem BioAssay (EPA / NIEHS):
Records with an inconclusive call do not appear. Active and inactive are the calls of the source. The calls were made as follows, unless noted: active = hit-call score of the fitted dose curve at least 0.9, where 1 is the maximum; inconclusive = response in the unintended direction; inactive = score below 0.9.

Columns and labels:
[1] = target: human Peroxisome Proliferator-activated Receptor alpha (PPARa), PPARA (gene 5465) (UniProt Q07869); assay: ATG_PPARa_TRANS: Attagene TRANS-FACTORIAL HepG2 Assay for human Peroxisome Proliferator-activated Receptor alpha (PPARa) (AID 2283001);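 as to AC50: potency for gain of reporter signal over DMSO so agonist or activator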
Sequence of human Peroxisome Proliferator-activated Receptor alpha (PPARa), PPARA (gene 5465) (Q07869 whole entry, looked up, the tested form may be a part): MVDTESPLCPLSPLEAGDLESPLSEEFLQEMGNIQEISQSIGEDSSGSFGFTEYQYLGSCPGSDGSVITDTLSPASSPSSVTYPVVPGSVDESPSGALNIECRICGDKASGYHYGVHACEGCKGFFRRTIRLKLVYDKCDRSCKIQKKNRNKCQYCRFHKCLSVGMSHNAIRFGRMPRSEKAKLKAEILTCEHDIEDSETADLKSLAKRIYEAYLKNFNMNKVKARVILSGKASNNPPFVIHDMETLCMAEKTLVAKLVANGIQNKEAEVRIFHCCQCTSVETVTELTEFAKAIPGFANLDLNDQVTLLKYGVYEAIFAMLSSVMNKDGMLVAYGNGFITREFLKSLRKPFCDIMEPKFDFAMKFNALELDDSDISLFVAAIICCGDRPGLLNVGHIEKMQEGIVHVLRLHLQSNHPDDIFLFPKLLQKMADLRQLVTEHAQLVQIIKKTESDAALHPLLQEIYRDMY
Method in brief: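 HepG2 cells transiently transfected with multiplexed GAL4-UAS reporters driven by exogenous chimeric NR-Gal4 proteins; reporter mRNA measured after 24 h dosing. Read-out by RT-PCR, 6-FAM labelling, HpaI digestion and capillary electrophoresis; gain of signal versus DMSO.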

[2] = target: human Peroxisome Proliferator-activated Receptor delta (PPARd), PPARD (gene 5467) (UniProt Q03181); assay: ATG_PPARd_TRANS: Attagene TRANS-FACTORIAL HepG2 Assay for human Peroxisome Proliferator-activated Receptor delta (PPARd) (AID 2283002)
Sequence of human Peroxisome Proliferator-activated Receptor delta (PPARd), PPARD (gene 5467) (Q03181 whole entry, looked up, the tested form may be a part): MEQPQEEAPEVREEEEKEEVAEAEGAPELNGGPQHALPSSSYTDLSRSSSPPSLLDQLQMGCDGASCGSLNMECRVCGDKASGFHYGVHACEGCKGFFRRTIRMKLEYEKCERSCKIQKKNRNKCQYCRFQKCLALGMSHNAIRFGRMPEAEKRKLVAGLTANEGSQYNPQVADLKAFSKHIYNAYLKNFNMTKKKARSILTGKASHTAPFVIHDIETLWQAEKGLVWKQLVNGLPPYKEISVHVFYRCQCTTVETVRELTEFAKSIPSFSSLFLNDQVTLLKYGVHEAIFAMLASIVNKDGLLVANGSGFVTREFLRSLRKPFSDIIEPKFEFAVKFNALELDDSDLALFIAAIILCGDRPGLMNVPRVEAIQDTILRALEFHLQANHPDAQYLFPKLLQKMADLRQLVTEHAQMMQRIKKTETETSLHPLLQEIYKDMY
Method in brief: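 Fluorescence from capillary electrophoresis of labelled RT-PCR reporter fragments gives the signal; DMSO sets baseline. Cells: HepG2 transiently carrying GAL4-UAS reporter units plus chimeric nuclear receptor-Gal4 proteins, exposed to chemicals for 24 h.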

[3] = read-out: Intercellular Adhesion Molecule 1 (ICAM1), ICAM1 (gene 3383); assay: BSK_3C_ICAM1: BioMAP Diversity Plus: 3C Assay for Intercellular Adhesion Molecule 1 (ICAM1) Biomarker Activity (AID 2283003; active = hit-call score of the fitted dose curve at least 0.9, where 1 is the maximum; inactive = score below 0.9); details: primary human endothelial cells (HUVEC); actives raise or lower the signal
Method in brief: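 HUVEC primary cells stimulated under 3C conditions; ICAM1 measured by ELISA 24 h after compound dosing. Curves fitted bidirectionally against the DMSO baseline. Overt cytotoxicity checked by SRB staining of parallel cultures.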

[4] = BSK_3C_Proliferation: Cell Proliferation Assessment in the BioMAP Diversity Plus: 3C Assay (AID 2283006; active = hit-call score of the fitted dose curve at least 0.9, where 1 is the maximum; inactive = score below 0.9;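 as to AC50: potency may reflect either rise or fall in cell number versus DMSO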); details: primary human endothelial cells (HUVEC)
Method in brief: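 Subconfluent HUVEC (3C system) cultured with chemical; relative cell number read at 48 h by sulforhodamine B total-protein staining (0.1% SRB after 10% TCA fixation, 560 nm). Bidirectional fit relative to DMSO.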

[5] = target: Peroxisome proliferator-activated receptor gamma (Homo sapiens) (UniProt P37231); assay: ATG_PPARg_TRANS: Attagene TRANS-FACTORIAL HepG2 Assay for human Peroxisome Proliferator-activated Receptor-gamma (PPARg) (AID 2283007)
Sequence of Peroxisome proliferator-activated receptor gamma (Homo sapiens) (P37231 whole entry, looked up): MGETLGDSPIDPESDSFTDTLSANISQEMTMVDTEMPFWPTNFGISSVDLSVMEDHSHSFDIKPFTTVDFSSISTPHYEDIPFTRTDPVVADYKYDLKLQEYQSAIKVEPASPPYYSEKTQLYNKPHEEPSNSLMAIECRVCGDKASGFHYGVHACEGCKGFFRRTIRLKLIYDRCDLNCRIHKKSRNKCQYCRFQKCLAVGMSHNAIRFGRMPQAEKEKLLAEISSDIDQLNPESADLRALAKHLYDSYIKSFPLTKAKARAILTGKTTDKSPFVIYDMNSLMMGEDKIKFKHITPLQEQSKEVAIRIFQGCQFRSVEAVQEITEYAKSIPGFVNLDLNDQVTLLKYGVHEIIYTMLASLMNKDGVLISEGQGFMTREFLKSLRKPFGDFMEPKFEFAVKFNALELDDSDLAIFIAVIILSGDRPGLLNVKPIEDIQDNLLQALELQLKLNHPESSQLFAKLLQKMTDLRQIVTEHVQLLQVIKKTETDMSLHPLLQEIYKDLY
Method in brief: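 Twenty-four hours after chemical dosing of transiently transfected HepG2 cells, isolated RNA was converted to cDNA, reporter sequences amplified and 6-FAM-labelled, then HpaI-digested and analysed by capillary electrophoresis. Signal increase against DMSO was fitted.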

[6] = target: Nuclear receptor subfamily 1 group I member 2 (Homo sapiens) (UniProt O75469); assay: ATG_PXR_TRANS: Attagene TRANS-FACTORIAL HepG2 Assay for human Pregnane X Receptor (PXR) (AID 2283008)
Sequence of Nuclear receptor subfamily 1 group I member 2 (Homo sapiens) (O75469 whole entry, looked up, the tested form may be a part): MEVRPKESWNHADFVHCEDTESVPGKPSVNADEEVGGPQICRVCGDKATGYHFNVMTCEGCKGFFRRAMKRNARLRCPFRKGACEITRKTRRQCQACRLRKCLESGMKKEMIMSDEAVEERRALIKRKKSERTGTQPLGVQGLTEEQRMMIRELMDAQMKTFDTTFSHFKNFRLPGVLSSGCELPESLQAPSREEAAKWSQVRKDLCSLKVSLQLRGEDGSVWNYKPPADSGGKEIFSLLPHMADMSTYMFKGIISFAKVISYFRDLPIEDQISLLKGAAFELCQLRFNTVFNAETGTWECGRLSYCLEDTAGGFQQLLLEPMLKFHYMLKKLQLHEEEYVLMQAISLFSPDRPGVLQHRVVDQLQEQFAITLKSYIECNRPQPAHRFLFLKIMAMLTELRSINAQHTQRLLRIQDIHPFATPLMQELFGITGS
Method in brief: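 Read-out is fluorescence of labelled reporter cDNA fragments separated by capillary electrophoresis after RT-PCR and HpaI digestion. Source: HepG2 cells carrying PXR-GAL4/UAS reporter constructs, treated 24 h; activity fitted upward relative to DMSO.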

[7] = target: human RAR-related Orphan Receptor beta (RORb), RORB (gene 6096) (UniProt Q92753); assay: ATG_RORb_TRANS: Attagene TRANS-FACTORIAL HepG2 Assay for human RAR-related Orphan Receptor beta (RORb) (AID 2283010)
Sequence of human RAR-related Orphan Receptor beta (RORb), RORB (gene 6096) (Q92753 whole entry, looked up, the tested form may be a part): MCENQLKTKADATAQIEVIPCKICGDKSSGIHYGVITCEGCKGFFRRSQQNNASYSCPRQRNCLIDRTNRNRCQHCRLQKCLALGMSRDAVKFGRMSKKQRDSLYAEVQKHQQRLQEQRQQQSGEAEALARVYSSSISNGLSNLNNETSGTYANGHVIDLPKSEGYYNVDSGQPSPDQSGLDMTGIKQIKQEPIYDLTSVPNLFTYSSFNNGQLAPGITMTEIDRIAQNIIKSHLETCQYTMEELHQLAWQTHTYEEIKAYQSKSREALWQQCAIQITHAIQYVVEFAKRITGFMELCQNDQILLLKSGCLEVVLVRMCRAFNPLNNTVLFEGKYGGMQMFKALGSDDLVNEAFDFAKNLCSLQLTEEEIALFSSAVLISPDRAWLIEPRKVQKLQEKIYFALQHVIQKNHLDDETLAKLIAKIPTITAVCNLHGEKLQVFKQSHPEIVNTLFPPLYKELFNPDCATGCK
Method in brief: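 HepG2 cells transiently transfected with GAL4-UAS reporter units expressing chimeric NR-Gal4 protein; reporter mRNA measured 24 h after dosing by RT-PCR, 6-FAM labelling and capillary electrophoresis. Gain-of-signal fitted relative to DMSO baseline.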

[8] = target: Retinoic acid receptor RXR-alpha (Homo sapiens) (UniProt P19793); assay: ATG_RXRa_TRANS: Attagene TRANS-FACTORIAL HepG2 Assay for human Retinoid X Receptor alpha (RXRa) (AID 2283012)
Sequence of Retinoic acid receptor RXR-alpha (Homo sapiens) (P19793 whole entry, looked up, the tested form may be a part): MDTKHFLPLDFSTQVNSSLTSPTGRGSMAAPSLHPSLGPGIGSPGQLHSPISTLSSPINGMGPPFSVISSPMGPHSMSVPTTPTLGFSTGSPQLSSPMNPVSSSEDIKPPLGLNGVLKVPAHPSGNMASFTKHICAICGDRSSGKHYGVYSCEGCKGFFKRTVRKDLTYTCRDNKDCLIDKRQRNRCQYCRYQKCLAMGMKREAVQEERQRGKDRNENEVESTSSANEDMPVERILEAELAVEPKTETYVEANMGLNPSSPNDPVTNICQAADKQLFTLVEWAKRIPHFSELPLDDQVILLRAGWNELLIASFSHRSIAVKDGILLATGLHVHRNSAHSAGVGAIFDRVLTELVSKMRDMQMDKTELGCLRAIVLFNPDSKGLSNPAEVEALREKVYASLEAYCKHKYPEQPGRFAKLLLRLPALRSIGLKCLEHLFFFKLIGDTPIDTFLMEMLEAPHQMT
Method in brief: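 HepG2 cells transiently transfected with GAL4-UAS reporter units and chimeric RXRa-Gal4 protein, treated 24 h. Reporter mRNA measured by RT-PCR, fluorescent labelling, HpaI digestion and capillary electrophoresis. Induction fitted against DMSO.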

[9] = target: human Retinoid X Receptor beta (RXRb), RXRB (gene 6257) (UniProt P28702); assay: ATG_RXRb_TRANS: Attagene TRANS-FACTORIAL HepG2 Assay for human Retinoid X Receptor beta (RXRb) (AID 2283013)
Sequence of human Retinoid X Receptor beta (RXRb), RXRB (gene 6257) (P28702 whole entry, looked up, the tested form may be a part): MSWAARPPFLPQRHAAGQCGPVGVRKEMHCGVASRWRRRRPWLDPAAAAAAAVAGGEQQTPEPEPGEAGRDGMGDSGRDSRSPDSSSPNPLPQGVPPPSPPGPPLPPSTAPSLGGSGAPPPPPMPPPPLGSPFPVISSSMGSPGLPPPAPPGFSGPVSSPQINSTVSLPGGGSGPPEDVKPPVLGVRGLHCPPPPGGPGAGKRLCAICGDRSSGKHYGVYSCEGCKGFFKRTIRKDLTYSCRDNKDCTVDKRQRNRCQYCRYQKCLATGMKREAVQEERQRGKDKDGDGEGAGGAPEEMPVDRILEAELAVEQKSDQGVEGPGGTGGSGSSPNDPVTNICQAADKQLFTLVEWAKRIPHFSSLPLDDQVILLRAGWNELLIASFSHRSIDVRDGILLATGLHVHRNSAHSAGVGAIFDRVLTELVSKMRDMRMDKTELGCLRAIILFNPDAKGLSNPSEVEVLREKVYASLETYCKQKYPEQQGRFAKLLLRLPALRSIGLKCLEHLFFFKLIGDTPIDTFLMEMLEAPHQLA
Method in brief: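 HepG2 cells were transiently transfected with multiplexed GAL4-UAS reporters and a chimeric RXRb-Gal4 construct, then exposed for 24 h. Reporter mRNA was quantified by RT-PCR, FAM labeling, HpaI digestion and capillary electrophoresis; gain of signal was scored against DMSO.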

[10] = read-out: E-selectin (Homo sapiens) (UniProt P16581); assay: BSK_3C_Eselectin: BioMAP Diversity Plus: 3C Assay for Eselectin Biomarker Activity (AID 2283015; active = hit-call score of the fitted dose curve at least 0.9, where 1 is the maximum; inactive = score below 0.9;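 as to outcome: cell surface E-selectin protein quantified by ELISA 24 h after dosing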); details: primary human endothelial cells (HUVEC); actives raise or lower the signal
Method in brief: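 HUVEC, 3C stimulation; compound exposure 24 h; E-selectin by ELISA; gain- or loss-of-signal fitted bidirectionally vs DMSO baseline.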

[11] = read-out: Interleukin-1 alpha (IL1a), IL1A (gene 3552); assay: BSK_BE3C_IL1a: BioMAP Diversity Plus: BE3C Assay for Interleukin-1 alpha (IL1a) Biomarker Activity (AID 2283016; active = hit-call score of the fitted dose curve at least 0.9, where 1 is the maximum; inactive = score below 0.9); details: primary human bronchial epithelial cells; actives raise or lower the signal
Method in brief: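 Human primary bronchial epithelial cells, 24 h chemical exposure; IL-1a quantified by ELISA, fitted bidirectionally against DMSO. Cytotoxicity assessed in parallel by SRB total-protein staining at the time of measurement.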

[12] = read-out: Monocyte Chemoattractant Protein-1 (MCP1), CCL2 (gene 6347); assay: BSK_3C_MCP1: BioMAP Diversity Plus: 3C Assay for Monocyte Chemoattractant Protein-1 (MCP1) Biomarker Activity (AID 2283017; active = hit-call score of the fitted dose curve at least 0.9, where 1 is the maximum; inactive = score below 0.9); details: primary human endothelial cells (HUVEC); actives raise or lower the signal
Method in brief: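 HUVEC, 3C system; 24 h chemical exposure; MCP-1 by ELISA; bidirectional curve fit vs DMSO baseline.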

[13] = read-out: Monocyte Chemoattractant Protein-1 (MCP1), CCL2 (gene 6347); assay: BSK_4H_MCP1: BioMAP Diversity Plus: 4H Assay for Monocyte Chemoattractant Protein-1 (MCP1) Biomarker Activity (AID 2283018; active = hit-call score of the fitted dose curve at least 0.9, where 1 is the maximum; inactive = score below 0.9); details: primary human endothelial cells (HUVEC); actives raise or lower the signal
Method in brief: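 Human umbilical vein endothelial cells (4H system) exposed to chemicals for 24 h in 96-well format. MCP-1 measured by ELISA; bidirectional fitting against DMSO, with SRB total-protein staining in parallel cultures for cytotoxicity.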

[14] = read-out: Human Leukocyte Antigen - DR isotype (HLADR), HLA-DRA (gene 3122); assay: BSK_3C_HLADR: BioMAP Diversity Plus: 3C Assay for Human Leukocyte Antigen - DR isotype (HLADR) Biomarker Activity (AID 2283019; active = hit-call score of the fitted dose curve at least 0.9, where 1 is the maximum; inactive = score below 0.9;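 as to outcome: ELISA of cell-surface HLA-DR on HUVEC 24 h after dosing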); details: primary human endothelial cells (HUVEC); actives raise or lower the signal
Method in brief: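 HUVEC, 3C stimulation, 24 h post-dose; HLA-DR by ELISA; bidirectional curve fit vs DMSO baseline; gain or loss of signal scored.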

[15] = read-out: Interleukin-8 (IL8), CXCL8 (gene 3576); assay: BSK_3C_IL8: BioMAP Diversity Plus: 3C Assay for Interleukin-8 (IL8) Biomarker Activity (AID 2283020; active = hit-call score of the fitted dose curve at least 0.9, where 1 is the maximum; inactive = score below 0.9); details: primary human endothelial cells (HUVEC); actives raise or lower the signal
Method in brief: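 Primary human umbilical vein endothelial cells were dosed for 24 h. IL-8 was quantified by ELISA and fitted bidirectionally against DMSO. Cytotoxicity was assessed in parallel cultures by SRB staining at 560 nm.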

[16] = target: human RAR-related Orphan Receptor gamma (RORg), RORC (gene 6097) (UniProt P51449); assay: ATG_RORg_TRANS: Attagene TRANS-FACTORIAL HepG2 Assay for human RAR-related Orphan Receptor gamma (RORg) (AID 2283011)
Sequence of human RAR-related Orphan Receptor gamma (RORg), RORC (gene 6097) (P51449 whole entry, looked up, the tested form may be a part): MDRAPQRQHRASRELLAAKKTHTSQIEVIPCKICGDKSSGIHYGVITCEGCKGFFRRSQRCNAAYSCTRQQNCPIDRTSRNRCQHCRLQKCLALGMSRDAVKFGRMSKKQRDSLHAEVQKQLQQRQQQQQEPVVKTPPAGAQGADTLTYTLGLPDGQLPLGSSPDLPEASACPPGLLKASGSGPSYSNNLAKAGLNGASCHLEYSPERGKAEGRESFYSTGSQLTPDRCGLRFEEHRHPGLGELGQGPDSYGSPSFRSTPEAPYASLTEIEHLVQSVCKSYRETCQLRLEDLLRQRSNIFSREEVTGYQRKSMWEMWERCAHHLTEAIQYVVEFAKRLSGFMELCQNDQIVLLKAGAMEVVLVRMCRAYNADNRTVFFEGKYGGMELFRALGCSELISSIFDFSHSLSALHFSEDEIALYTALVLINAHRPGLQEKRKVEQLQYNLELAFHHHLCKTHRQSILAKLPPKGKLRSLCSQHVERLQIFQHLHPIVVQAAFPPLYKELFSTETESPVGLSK
Method in brief: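 Transient MRTU transfection of HepG2 (TRANS format, exogenous NR-Gal4 chimera). 24 h dosing. Total RNA → oligo(dT) RT → PCR → 6-FAM labelling → HpaI cut → CE. Gain vs DMSO.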

[17] = target: human Thyroid Receptor alpha (THRa1), THRA (gene 7067) (UniProt P10827); assay: ATG_THRa1_TRANS: Attagene TRANS-FACTORIAL HepG2 Assay for human Thyroid Receptor alpha (THRa1) (AID 2283014)
Method in brief: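 Transient HepG2 transfection, NR-Gal4 chimera driving GAL4-UAS reporters; 24 h compound exposure; total RNA, oligo(dT) RT, PCR, fluorescent primer extension, capillary electrophoresis. Upward direction vs DMSO control.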

[18] = target: human Retinoic Acid Receptor beta (RARb), RARB (gene 5915) (UniProt P10826); assay: ATG_RARb_TRANS: Attagene TRANS-FACTORIAL HepG2 Assay for human Retinoic Acid Receptor beta (AID 2283004)
Method in brief: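 Readout is reporter mRNA induction: RNA reverse-transcribed, PCR-amplified, FAM-labelled, HpaI-cut and resolved by capillary electrophoresis. Transiently transfected HepG2 cells carrying exogenous NR–Gal4 chimeras were dosed for 24 h; activity fitted upward relative to DMSO.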

[19] = target: human Retinoic Acid Receptor gamma (RARg), RARG (gene 5916) (UniProt P13631); assay: ATG_RARg_TRANS: Attagene TRANS-FACTORIAL HepG2 Assay for human Retinoic Acid Receptor gamma (RARg) (AID 2283009)
Sequence of human Retinoic Acid Receptor gamma (RARg), RARG (gene 5916) (P13631 whole entry, looked up, the tested form may be a part): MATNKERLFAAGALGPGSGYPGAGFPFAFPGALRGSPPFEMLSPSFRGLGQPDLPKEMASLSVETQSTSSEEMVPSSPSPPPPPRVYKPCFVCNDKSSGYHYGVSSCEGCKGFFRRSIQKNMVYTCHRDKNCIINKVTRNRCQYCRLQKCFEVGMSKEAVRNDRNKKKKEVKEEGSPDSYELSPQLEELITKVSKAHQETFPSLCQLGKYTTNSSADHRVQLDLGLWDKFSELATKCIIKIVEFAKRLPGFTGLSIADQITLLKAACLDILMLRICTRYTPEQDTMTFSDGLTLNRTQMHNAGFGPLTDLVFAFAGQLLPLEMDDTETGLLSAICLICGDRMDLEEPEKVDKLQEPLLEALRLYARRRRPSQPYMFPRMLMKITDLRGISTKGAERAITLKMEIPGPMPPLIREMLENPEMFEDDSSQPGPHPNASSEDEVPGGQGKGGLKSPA
Method in brief: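 HepG2 transiently transfected with GAL4-UAS reporter units and chimeric NR-Gal4 constructs; 24 h compound exposure. Reporter mRNA quantified by RT-PCR, FAM labeling, HpaI digestion and capillary electrophoresis; gain-of-signal versus DMSO.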

[20] = target: Retinoic acid receptor alpha (Homo sapiens) (UniProt P10276); assay: ATG_RARa_TRANS: Attagene TRANS-FACTORIAL HepG2 Assay for human Retinoic Acid Receptor alpha (RARa) (AID 2283005)
Method in brief: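 HepG2 transiently transfected with multiplex GAL4-UAS reporter units including a human RARa–GAL4 chimera; 24 h compound exposure. Reporter mRNA quantified by RT-PCR, 6-FAM labeling and capillary electrophoresis; gain of signal versus DMSO.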

Sequence of E-selectin (Homo sapiens) (P16581 whole entry, looked up): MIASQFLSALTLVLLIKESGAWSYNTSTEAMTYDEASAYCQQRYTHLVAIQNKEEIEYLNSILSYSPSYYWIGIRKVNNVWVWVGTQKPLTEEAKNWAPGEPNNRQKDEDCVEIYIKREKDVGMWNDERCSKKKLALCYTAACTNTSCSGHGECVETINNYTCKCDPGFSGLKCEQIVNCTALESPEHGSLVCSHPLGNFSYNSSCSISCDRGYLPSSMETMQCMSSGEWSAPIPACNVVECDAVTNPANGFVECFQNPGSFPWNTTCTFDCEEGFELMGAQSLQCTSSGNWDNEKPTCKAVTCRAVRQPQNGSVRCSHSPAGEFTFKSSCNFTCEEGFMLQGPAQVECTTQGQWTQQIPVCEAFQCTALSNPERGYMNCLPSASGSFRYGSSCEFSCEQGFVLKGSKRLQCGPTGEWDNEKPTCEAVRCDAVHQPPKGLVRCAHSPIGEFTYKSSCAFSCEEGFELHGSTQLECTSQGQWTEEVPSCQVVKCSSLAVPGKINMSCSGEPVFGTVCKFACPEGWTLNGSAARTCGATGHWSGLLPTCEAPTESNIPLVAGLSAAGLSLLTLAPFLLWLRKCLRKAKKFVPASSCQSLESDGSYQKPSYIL

SMILES: C#C[C@]1(O)CC[C@H]2[C@@H]3CCC4=Cc5oncc5C[C@]4(C)[C@H]3CC[C@@]21C
- AC50 [1]: 176 µM (active)
- outcome [2]: inactive
- outcome [3]: inactive
- AC50 [4]: 20 µM (active)
- outcome [5]: inactive
- AC50 [6]: 5.38 µM (active)
- outcome [7]: inactive
- AC50 [8]: 120 µM (active)
- AC50 [9]: 154 µM (active)
- AC50 [10]: 1.49 µM (active)
- AC50 [11]: 33.4 µM (active)
- outcome [12]: inactive
- outcome [13]: inactive
- AC50 [14]: 20 µM (active)
- outcome [15]: inactive

SMILES: c1ccc2c(c1)c1cccc3ccc4cccc2c4c31
- outcome [1]: inactive
- outcome [2]: inactive
- outcome [3]: inactive
- outcome [4]: inactive
- outcome [6]: inactive
- outcome [7]: inactive
- outcome [16]: inactive
- AC50 [9]: 10.2 µM (active)
- outcome [17]: inactive
- outcome [10]: inactive
- outcome [11]: inactive
- outcome [12]: inactive
- outcome [13]: inactive
- AC50 [14]: 0.206 µM (active)
- outcome [15]: inactive

SMILES: O=C(O)c1snc(Cl)c1Cl
- outcome [1]: inactive
- outcome [2]: inactive
- AC50 [5]: 25.3 µM (active)
- outcome [6]: inactive
- outcome [8]: inactive
- outcome [9]: inactive

SMILES: CCCCCOC(=O)CCC
- outcome [1]: inactive
- outcome [2]: inactive
- outcome [18]: inactive
- outcome [5]: inactive
- outcome [19]: inactive
- outcome [7]: inactive
- outcome [16]: inactive
- outcome [8]: inactive
- outcome [9]: inactive

SMILES: CCCC/C=C\CCCCCCCCCC=O
- outcome [1]: inactive
- outcome [2]: inactive
- outcome [5]: inactive
- outcome [6]: inactive
- AC50 [9]: 6.07 µM (active)

SMILES: Nc1cc([N+](=O)[O-])ccc1O
- outcome [1]: inactive
- outcome [2]: inactive
- outcome [3]: inactive
- outcome [4]: inactive
- outcome [5]: inactive
- outcome [6]: inactive
- outcome [8]: inactive
- outcome [9]: inactive
- outcome [10]: inactive
- outcome [11]: inactive
- outcome [12]: inactive
- outcome [13]: inactive
- outcome [14]: inactive
- outcome [15]: inactive

SMILES: NCCNCCN
- outcome [1]: inactive
- outcome [2]: inactive
- outcome [3]: inactive
- outcome [4]: inactive
- outcome [5]: inactive
- outcome [6]: inactive
- outcome [7]: inactive
- outcome [16]: inactive
- outcome [8]: inactive
- outcome [9]: inactive
- outcome [10]: inactive
- outcome [11]: inactive
- outcome [12]: inactive
- outcome [13]: inactive
- outcome [14]: inactive
- outcome [15]: inactive

SMILES: CC1CCC(C(C)CS)CC1S (configuration not stated)
- AC50 [1]: 53.7 µM (active)
- outcome [2]: inactive
- AC50 [3]: 27.4 µM (active)
- AC50 [4]: 25.7 µM (active)
- AC50 [5]: 41 µM (active)
- outcome [19]: inactive
- AC50 [9]: 59.9 µM (active)
- AC50 [10]: 30.6 µM (active)
- AC50 [11]: 20 µM (active)
- AC50 [12]: 20 µM (active)
- AC50 [13]: 20 µM (active)
- AC50 [14]: 35.1 µM (active)
- outcome [15]: inactive

SMILES: O=C(O)CN(CCN(CC(=O)O)CC(=O)O)CCN(CC(=O)O)CC(=O)O
- outcome [1]: inactive
- outcome [2]: inactive
- outcome [18]: inactive
- outcome [20]: inactive
- outcome [5]: inactive
- outcome [19]: inactive
- outcome [7]: inactive
- outcome [16]: inactive
- outcome [8]: inactive
